Values joined by “and” are separate entries in the source; they are usually repeats but may differ in a detail not shown here. Equal entries are not always repeated. Some compounds were tested as several samples or in several runs, with calls that do not always agree. Active and inactive are the calls of the source. How the source made its calls: active means hit-call score of the fitted dose curve at least 0.9, where 1 is the maximum; inactive means score below 0.9.

The nature of one assay: CCTE_Shafer_MEA_dev_inter_network_spike_interval_mean: CCTE's Neural Network Formation Assay for Mean Inter-network Spike Interval, Shafer Lab (AID 2284047).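 On AC50: potency for a decrease in mean inter-network spike interval below DMSO.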 Put shortly: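 Rat cortical cultures, 1.5 x 10^5 cells/well on 48-well MEA plates; continuous exposure days 0–12, medium and compound refreshed DIV 5, 9. Mean time between consecutive network-spike peaks; AUC across DIV 5/7/9/12; DMSO baseline, negative fitting direction.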
Regarding `OC(Cn1cncn1)(Cn1cncn1)c1ccc(F)cc1F`, the AC50 is 3830 nM (active).

For `FC(F)(F)C(F)(F)C(F)(F)C(F)(F)C(F)(F)C(F)(F)I`, the outcome was inactive.

For the molecule `CCOc1ccc2[nH]cc(C(=O)NCc3ccccc3)c(=O)c2n1`, the call was inactive.

Take `NNC(=O)c1ccncc1`: the molecule was classed as inactive.

Regarding `Cn1cc[nH]c1=S`, the outcome was inactive.

In the case of `OC(O)(C(F)C(O)(O)C(F)(F)F)C(F)(F)F`, the molecule was called inactive.

`CC[C@H](C)C(=O)O[C@H]1C[C@H](O)C=C2C=C[C@H](C)[C@H](CC[C@@H](O)C[C@@H](O)CC(=O)O)[C@H]21`: the molecule was called inactive.

In the case of `C[C@]12C=CC(=O)C=C1CC[C@H]1[C@@H]3C[C@@H](O)[C@](O)(C(=O)CO)[C@@]3(C)C[C@H](O)[C@@]12F`, the molecule was classed as inactive.

Take `OCCC(F)(F)C(F)(F)C(F)(F)C(F)(F)F`: the molecule was classed as inactive.

On to `c1ccc2cc3ccccc3cc2c1`, for which the result was inactive.

As for `FC(F)(F)COC(OCC(F)(F)F)OCC(F)(F)F`, the molecule was called inactive.

As to `COc1cc2c(c(OC)c1OC)-c1ccc(OC)c(=O)cc1[C@@H](NC(C)=O)CC2`, the AC50 was 26.2 nM (active).

`O=C(Cl)C(F)(F)C(F)(F)C(F)(F)C(=O)Cl`: the molecule was called inactive.

On to `CCN(CC)C(=S)SSC(=S)N(CC)CC`, for which the AC50 was 225 nM (active) and 91.6 nM (active).

`c1ccc2c(c1)-c1cccc3c1c-2cc1ccccc13`: the call was inactive.

Take `NCC(F)(F)C(F)(F)C(F)(F)C(F)(F)F`: the molecule was called inactive.

On to `NC(=O)N1c2ccccc2C=Cc2ccccc21`, for which the call was inactive.

`Nc1ccn([C@@H]2O[C@H](CO)[C@@H](O)[C@@H]2O)c(=O)n1`: the AC50 is 140 nM (active) and the outcome was inactive.

Another assay can be described thus: CCTE_Shafer_MEA_dev_network_spike_number: CCTE's Neural Network Formation Assay for Number of Network Spikes, Shafer Lab (AID 2284048).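 Further: synchronized bursts across electrodes counted on days 5 7 9 12 and integrated as AUC.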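 On AC50: fit as a loss of signal meaning fewer network spikes than DMSO.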 The method in brief:
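Rat cortical primary cultures on 48-well MEA (16 electrodes/well); continuous exposure DIV 0–12, full medium and treatment exchange DIV 5, 9. Readout: network spike count, AxIS adaptive detection, recordings DIV 5/7/9/12 collapsed to AUC; loss-of-signal fit, DMSO baseline.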
As to `OC(Cn1cncn1)(Cn1cncn1)c1ccc(F)cc1F`, the call was inactive.

Consider `FC(F)(F)C(F)(F)C(F)(F)C(F)(F)C(F)(F)C(F)(F)I`, for which the molecule was called inactive.

As to `CCCC(CCC)C(=O)O`, the result was inactive.

`CCOc1ccc2[nH]cc(C(=O)NCc3ccccc3)c(=O)c2n1`: the molecule was classed as inactive.

For `NNC(=O)c1ccncc1`, the result was inactive.

On to `Cn1cc[nH]c1=S`, for which the molecule was called inactive.

With `OC(O)(C(F)C(O)(O)C(F)(F)F)C(F)(F)F`, the call was inactive.

As for `CC[C@H](C)C(=O)O[C@H]1C[C@H](O)C=C2C=C[C@H](C)[C@H](CC[C@@H](O)C[C@@H](O)CC(=O)O)[C@H]21`, the AC50 is 143 nM (active).

As to `C[C@]12C=CC(=O)C=C1CC[C@H]1[C@@H]3C[C@@H](O)[C@](O)(C(=O)CO)[C@@]3(C)C[C@H](O)[C@@]12F`, the molecule was classed as inactive.

As for `OCCC(F)(F)C(F)(F)C(F)(F)C(F)(F)F`, the result was inactive.

As to `c1ccc2cc3ccccc3cc2c1`, the outcome was inactive.

Take `FC(F)(F)COC(OCC(F)(F)F)OCC(F)(F)F`: the result was inactive.

Turning to `COc1cc2c(c(OC)c1OC)-c1ccc(OC)c(=O)cc1[C@@H](NC(C)=O)CC2`, the AC50 was 26 nM (active).

Consider `O=C(Cl)C(F)(F)C(F)(F)C(F)(F)C(=O)Cl`, for which the molecule was classed as inactive.

Turning to `CCN(CC)C(=S)SSC(=S)N(CC)CC`, the AC50 is 102 nM (active) and 52.1 nM (active).

With `c1ccc2c(c1)-c1cccc3c1c-2cc1ccccc13`, the result was inactive.

In the case of `NCC(F)(F)C(F)(F)C(F)(F)C(F)(F)F`, the molecule was called inactive.

With `NC(=O)N1c2ccccc2C=Cc2ccccc21`, the call was inactive.

Consider `Nc1ccn([C@@H]2O[C@H](CO)[C@@H](O)[C@@H]2O)c(=O)n1`, for which the half-maximal activity concentration (AC50) was 144 nM (active) and 143 nM (active).

A short description of the next assay: CCTE_Shafer_MEA_dev_network_spike_peak: CCTE's Neural Network Formation Assay for Mean Number of Electrodes in Network Spike, Shafer Lab (AID 2284049).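 On AC50: fitted for loss of signal meaning fewer electrodes in network spikes than DMSO.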 The method in brief:
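Network-spike peak electrode count from recordings on days 5, 7, 9 and 12 was combined as trapezoidal area under the curve. Rat cortical cultures were treated continuously from plating, with compound renewed at each feed (DIV 5, 9); fits versus DMSO.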
With `OC(Cn1cncn1)(Cn1cncn1)c1ccc(F)cc1F`, the molecule was classed as inactive.

For the molecule `FC(F)(F)C(F)(F)C(F)(F)C(F)(F)C(F)(F)C(F)(F)I`, the outcome was inactive.

With `CCCC(CCC)C(=O)O`, the outcome was inactive.

On to `CCOc1ccc2[nH]cc(C(=O)NCc3ccccc3)c(=O)c2n1`, for which the outcome was inactive.

Regarding `NNC(=O)c1ccncc1`, the AC50 was 2.98 µM (active).

Take `Cn1cc[nH]c1=S`: the result was inactive.

In the case of `OC(O)(C(F)C(O)(O)C(F)(F)F)C(F)(F)F`, the call was inactive.

Consider `CC[C@H](C)C(=O)O[C@H]1C[C@H](O)C=C2C=C[C@H](C)[C@H](CC[C@@H](O)C[C@@H](O)CC(=O)O)[C@H]21`, for which the AC50 was 3.06 µM (active).

Take `C[C@]12C=CC(=O)C=C1CC[C@H]1[C@@H]3C[C@@H](O)[C@](O)(C(=O)CO)[C@@]3(C)C[C@H](O)[C@@]12F`: the AC50 is 0.116 µM (active).

Take `OCCC(F)(F)C(F)(F)C(F)(F)C(F)(F)F`: the outcome was inactive.

Take `c1ccc2cc3ccccc3cc2c1`: the molecule was called inactive.

In the case of `FC(F)(F)COC(OCC(F)(F)F)OCC(F)(F)F`, the result was inactive.

Consider `COc1cc2c(c(OC)c1OC)-c1ccc(OC)c(=O)cc1[C@@H](NC(C)=O)CC2`, for which the AC50 is 0.0261 µM (active).

Take `O=C(Cl)C(F)(F)C(F)(F)C(F)(F)C(=O)Cl`: the result was inactive.

Turning to `CCN(CC)C(=S)SSC(=S)N(CC)CC`, the AC50 was 110 nM (active) and 50.8 nM (active).

As for `c1ccc2c(c1)-c1cccc3c1c-2cc1ccccc13`, the half-maximal activity concentration (AC50) is 6.22 µM (active).

As for `NCC(F)(F)C(F)(F)C(F)(F)C(F)(F)F`, the result was inactive.

In the case of `NC(=O)N1c2ccccc2C=Cc2ccccc21`, the outcome was inactive.

For `Nc1ccn([C@@H]2O[C@H](CO)[C@@H](O)[C@@H]2O)c(=O)n1`, the AC50 was 160 nM (active) and 623 nM (active).

As a reminder, the AC50 is the concentration at which the activity in the assay is half-maximal.

(Values after PubChem BioAssay (EPA / NIEHS).)
